Data as given in PubChem BioAssay (NCATS).
Unmarked numbers belong to inactive results. Results filed as inconclusive are left out. Where a call stands in place of a potency, no number is given. The source made the active and inactive calls. Unless noted, calls follow the shape of the dose curve; as a rule, active = well fitted curve in the direction sought with a large enough effect; inconclusive = small, poorly fitted or top-dose-only effect, or another doubt; inactive = no such curve, though single readings can be large; an effect the other way counts as inactive or inconclusive.

Experiments:
[1] = target: Glucocorticoid receptor (Homo sapiens) (UniProt P04150); experiment: GR-EFC Redistribution (AID 451; calls by dose curve; also: potency is read from the fitted curve at half-maximal effect); settings: CHO-K1 GR-EFC translocation, beta-gal luminescence, 2 h
Sequence of Glucocorticoid receptor (Homo sapiens) (P04150 whole entry, looked up, the tested form may be a part): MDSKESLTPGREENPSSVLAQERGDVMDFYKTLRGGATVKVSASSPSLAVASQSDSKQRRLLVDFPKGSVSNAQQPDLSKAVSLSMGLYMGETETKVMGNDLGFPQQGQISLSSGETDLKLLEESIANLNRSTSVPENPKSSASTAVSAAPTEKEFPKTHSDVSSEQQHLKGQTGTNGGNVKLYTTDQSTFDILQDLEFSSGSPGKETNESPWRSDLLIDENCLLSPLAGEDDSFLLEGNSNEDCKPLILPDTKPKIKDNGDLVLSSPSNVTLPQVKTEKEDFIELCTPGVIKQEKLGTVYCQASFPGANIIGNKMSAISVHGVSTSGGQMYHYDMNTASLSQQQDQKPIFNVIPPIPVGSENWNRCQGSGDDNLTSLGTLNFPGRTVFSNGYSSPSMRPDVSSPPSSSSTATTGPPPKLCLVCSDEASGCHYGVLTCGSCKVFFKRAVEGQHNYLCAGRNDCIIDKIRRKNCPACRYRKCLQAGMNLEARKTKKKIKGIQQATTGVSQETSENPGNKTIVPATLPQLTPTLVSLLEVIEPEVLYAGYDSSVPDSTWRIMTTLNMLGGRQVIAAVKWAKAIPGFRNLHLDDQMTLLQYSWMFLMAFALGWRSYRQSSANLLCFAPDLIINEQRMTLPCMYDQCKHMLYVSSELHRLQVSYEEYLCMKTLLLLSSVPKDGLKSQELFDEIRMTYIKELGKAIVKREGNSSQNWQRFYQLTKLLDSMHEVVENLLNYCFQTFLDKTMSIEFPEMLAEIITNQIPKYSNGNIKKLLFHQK
Outline: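 Translocation of GR-ED fusion to nuclear EA restores b-gal, read by luminescence after 1 h room-temperature detection. Engineered CHO-K1 biosensor cells, 1,000/well, exposed 2 h at 37 C to titrations up to 46 uM final.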

[2] = target: Mitogen-activated protein kinase 10 (Mus musculus) (UniProt Q61831); experiment: JNK3 AlphaScreen Assay (AID 530; active = well fitted curve in either direction with a large enough effect, not every such curve was filed as active;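 also: kinase came from lysate of stimulated human HepG2 cells; signal reports phosphorylation of biotinylated GST-cJun 1-79 at Ser73 with 10 µM ATP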); settings: JNK3 lysate, c-Jun phosphorylation; series mostly up to 57.1 µM
Outline: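 Compound titrations were preincubated 15 minutes at room temperature with substrate, antibody and pre-activated JNK3-containing HepG2 lysate. Reactions were started with 10 uM ATP and stopped with EDTA-containing bead buffer for AlphaScreen detection.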

[3] = target: 3',5'-cyclic-AMP phosphodiesterase 4B (Homo sapiens) (UniProt Q07343); experiment: qHTS Assay for Inhibitors of PDE-IV (AID 607; active = well fitted activation curve with a large enough effect in the main read-out, with a control signal flat, not every such curve was filed as active); settings: HEK293 ACTOne CNG channel cells, membrane potential fluorescence; series mostly up to 22.9 µM
Sequence of 3',5'-cyclic-AMP phosphodiesterase 4B (Homo sapiens) (Q07343 whole entry, looked up): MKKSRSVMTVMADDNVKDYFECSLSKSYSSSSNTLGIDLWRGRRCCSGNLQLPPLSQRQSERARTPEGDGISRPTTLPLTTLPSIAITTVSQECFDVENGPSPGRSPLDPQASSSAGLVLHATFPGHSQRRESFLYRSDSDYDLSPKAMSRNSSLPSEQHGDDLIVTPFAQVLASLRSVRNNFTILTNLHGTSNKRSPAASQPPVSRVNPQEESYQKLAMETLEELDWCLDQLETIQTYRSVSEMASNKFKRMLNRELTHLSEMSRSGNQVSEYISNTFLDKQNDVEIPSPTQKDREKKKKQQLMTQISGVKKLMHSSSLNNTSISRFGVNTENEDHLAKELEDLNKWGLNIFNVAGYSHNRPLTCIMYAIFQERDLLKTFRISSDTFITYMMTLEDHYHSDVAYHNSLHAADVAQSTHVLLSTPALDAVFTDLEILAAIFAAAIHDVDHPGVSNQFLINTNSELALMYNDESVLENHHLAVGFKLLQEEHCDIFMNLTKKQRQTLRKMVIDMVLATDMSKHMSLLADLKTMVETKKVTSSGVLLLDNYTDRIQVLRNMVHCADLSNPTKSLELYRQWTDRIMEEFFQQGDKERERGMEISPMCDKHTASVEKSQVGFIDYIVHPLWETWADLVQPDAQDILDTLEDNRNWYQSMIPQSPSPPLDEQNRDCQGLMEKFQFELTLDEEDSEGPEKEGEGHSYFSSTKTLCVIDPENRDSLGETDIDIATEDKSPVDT
Outline: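 The readout is membrane depolarisation from a cAMP-sensing CNG channel, detected with a potential dye at ex 535/em 590. Cells were HEK293-derived (endogenous PDE-IV) at 1000 cells/well, titrated up to 22.9 uM final.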

[4] = target: Cytochrome P450 2D6 (Homo sapiens) (UniProt P10635); experiment: qHTS Assay for Inhibitors and Substrates of Cytochrome P450 2D6 (AID 891); settings: recombinant CYP2D6, luciferin-ME EGE luminescence; series mostly up to 57.1 µM;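 also: luciferin methyl ether substrate demethylated by CYP2D6 with NADPH regeneration; nearly all actives have a fitted effect of over 60% in size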
Sequence of Cytochrome P450 2D6 (Homo sapiens) (P10635 whole entry, looked up): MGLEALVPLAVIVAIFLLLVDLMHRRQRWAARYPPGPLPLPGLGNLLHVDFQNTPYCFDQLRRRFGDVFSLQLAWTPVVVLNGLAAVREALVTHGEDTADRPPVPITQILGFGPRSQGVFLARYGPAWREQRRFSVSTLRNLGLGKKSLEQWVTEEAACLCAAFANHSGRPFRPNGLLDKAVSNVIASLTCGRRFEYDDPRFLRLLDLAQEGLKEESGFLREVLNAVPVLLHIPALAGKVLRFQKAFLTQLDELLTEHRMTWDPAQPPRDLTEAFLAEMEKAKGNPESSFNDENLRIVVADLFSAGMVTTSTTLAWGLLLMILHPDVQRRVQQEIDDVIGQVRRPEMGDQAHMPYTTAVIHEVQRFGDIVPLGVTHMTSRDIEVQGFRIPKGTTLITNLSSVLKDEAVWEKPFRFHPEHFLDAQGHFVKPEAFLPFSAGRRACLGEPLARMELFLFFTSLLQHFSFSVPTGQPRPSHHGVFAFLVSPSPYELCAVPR
Outline: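 Human CYP2D6 (5 nM) with 30 uM Luciferin-ME EGE (at Km) in 100 mM KPO4, compound preincubated 10 min, then NADPH regeneration system for 60 min at room temperature. Luciferin read by luminescence; normalized to 1.43 uM quinidine.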

[5] = target: Cytochrome P450 2C19 (Homo sapiens) (UniProt P33261); experiment: qHTS Assay for Inhibitors and Substrates of Cytochrome P450 2C19 (AID 899); settings: recombinant CYP2C19, luciferin-H EGE luminescence; series mostly up to 57.1 µM; also: nearly all actives have a fitted effect of over 60% in size; also: potency is read from the fitted curve at half-maximal effect
Sequence of Cytochrome P450 2C19 (Homo sapiens) (P33261 whole entry, looked up): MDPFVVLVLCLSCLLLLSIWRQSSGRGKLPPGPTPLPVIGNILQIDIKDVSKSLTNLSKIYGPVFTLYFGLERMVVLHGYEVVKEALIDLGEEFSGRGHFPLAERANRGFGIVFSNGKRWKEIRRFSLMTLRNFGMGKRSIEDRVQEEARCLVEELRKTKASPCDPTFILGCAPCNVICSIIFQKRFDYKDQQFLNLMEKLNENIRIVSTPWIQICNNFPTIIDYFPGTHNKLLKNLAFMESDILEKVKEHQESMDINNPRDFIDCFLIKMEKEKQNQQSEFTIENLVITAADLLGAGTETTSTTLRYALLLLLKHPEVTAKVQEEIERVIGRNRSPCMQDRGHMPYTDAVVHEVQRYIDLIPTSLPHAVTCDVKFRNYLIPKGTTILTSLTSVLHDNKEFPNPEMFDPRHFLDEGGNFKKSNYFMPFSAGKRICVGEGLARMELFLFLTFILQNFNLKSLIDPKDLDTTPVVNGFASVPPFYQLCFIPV
Outline: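 5nM enzyme + 10uM Luciferin-H EGE (=KM), 50mM KPO4; cpd pin-transferred, 10 min 37C; NADPH regen, 60 min 37C; stopped w/ luciferin detection reagent, 20 min; luminescence. Normalized to 57uM ketoconazole (AC100).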

[6] = target: Tyrosyl-DNA phosphodiesterase 1 (Homo sapiens) (UniProt Q9NUW8); experiment: Confirmation Assay for Inhibitors of Tyrosyl-DNA Phosphodiesterase (TDP1) (AID 489007); settings: recombinant human TDP1 enzymatic activity, dose-response; also: potency is read from the fitted curve at half-maximal effect; nearly all actives have a fitted effect of over 40% in size
Sequence of Tyrosyl-DNA phosphodiesterase 1 (Homo sapiens) (Q9NUW8 whole entry, looked up): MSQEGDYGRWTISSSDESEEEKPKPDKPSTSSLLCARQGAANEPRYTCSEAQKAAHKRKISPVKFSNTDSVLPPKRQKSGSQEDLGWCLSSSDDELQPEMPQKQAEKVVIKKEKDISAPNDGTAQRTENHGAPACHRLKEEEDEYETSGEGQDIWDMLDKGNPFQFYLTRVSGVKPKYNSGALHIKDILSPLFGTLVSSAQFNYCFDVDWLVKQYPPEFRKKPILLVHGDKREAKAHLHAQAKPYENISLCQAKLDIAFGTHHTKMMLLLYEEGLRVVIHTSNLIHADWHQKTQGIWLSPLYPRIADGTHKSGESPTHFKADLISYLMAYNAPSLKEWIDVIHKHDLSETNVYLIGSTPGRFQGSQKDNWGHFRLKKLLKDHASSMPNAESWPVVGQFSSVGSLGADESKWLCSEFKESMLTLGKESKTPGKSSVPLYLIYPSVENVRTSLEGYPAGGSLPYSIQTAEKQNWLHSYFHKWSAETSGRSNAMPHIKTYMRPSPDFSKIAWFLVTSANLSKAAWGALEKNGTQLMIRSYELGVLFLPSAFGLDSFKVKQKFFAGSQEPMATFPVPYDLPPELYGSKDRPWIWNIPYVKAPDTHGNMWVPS
Outline: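 Recombinant human Tdp1 (1 nM final), expressed in E. coli, preincubated 15 min with compound. Then 15 nM 5'-biotin/3'-phosphotyrosine-FITC DNA substrate added for 5 min at room temperature. AlphaScreen beads (10 ug/ml) added for 10 min; cleavage gives signal loss.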

[7] = target: Cytochrome P450 2C9 (Homo sapiens) (UniProt P11712); experiment: qHTS Assay for Inhibitors and Substrates of Cytochrome P450 2C9 (AID 883); settings: recombinant CYP2C9, luciferin-H luminescence, 60 min; series mostly up to 57.1 µM; also: nearly all actives have a fitted effect of over 60% in size
Sequence of Cytochrome P450 2C9 (Homo sapiens) (P11712 whole entry, looked up): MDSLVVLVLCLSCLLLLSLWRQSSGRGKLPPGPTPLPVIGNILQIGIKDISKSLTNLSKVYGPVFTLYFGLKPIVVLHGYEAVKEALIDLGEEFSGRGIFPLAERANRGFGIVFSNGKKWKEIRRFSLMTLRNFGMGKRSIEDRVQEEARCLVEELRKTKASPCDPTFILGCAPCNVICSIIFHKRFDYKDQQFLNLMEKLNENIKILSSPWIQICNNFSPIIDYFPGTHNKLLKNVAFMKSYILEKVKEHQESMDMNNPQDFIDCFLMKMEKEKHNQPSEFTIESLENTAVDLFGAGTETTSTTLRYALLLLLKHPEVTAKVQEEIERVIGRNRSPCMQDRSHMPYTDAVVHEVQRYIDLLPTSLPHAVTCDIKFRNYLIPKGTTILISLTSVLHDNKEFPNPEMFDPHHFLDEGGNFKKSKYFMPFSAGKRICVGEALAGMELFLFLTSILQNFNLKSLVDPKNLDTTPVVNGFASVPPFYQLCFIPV
Outline: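 Inhibition of CYP2C9 is scored as loss of luminescence, with 57uM sulphaphenazole defining 100% inhibition. Substrate Luciferin-H is used at 100uM, equal to its KM; enzyme at 10nM in 25mM KPO4, 60 min at 37C with NADPH regeneration.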

In the case of `CC(C)C[C@@H](CC(=O)N[C@@H](CCCN)CC(=O)N[C@@H]1CCNC[C@H]1C(=O)N[C@H](CC(=O)N[C@@H](CCC(=O)O)CC(=O)O)CC(C)C)NC(=O)[C@@H]1CCCC[C@H]1N`, the Potency [1] is reported as over 46 µM, the Potency [2] is reported as “inactive” and the Potency [3] is reported as “inactive”. The Potency [4] was “inactive” and the Potency [5] was 15.8 µM (active).
With `NCCC[C@@H](CC(=O)N[C@@H]1CCNC[C@H]1C(=O)N[C@H](CC(=O)N[C@@H](CCC(=O)O)CC(=O)O)Cc1ccccc1)NC(=O)C[C@H](CO)NC(=O)[C@@H]1CNCC[C@H]1N` the Potency [1] was over 46 µM, the Potency [3] was “inactive” and the Potency [4] was “inactive”.
With `Cc1ccc(S(=O)(=O)N(CC(=O)O)Cc2ccco2)cc1` the Potency [6] was 20 µM (active).
In the case of `O=C(O)c1cc(-c2ccc(/C=C3\NC(=O)N(c4ccccc4)C3=O)o2)ccc1Cl`, the Potency [6] is reported as 7.08 µM (active).
`CC(C)[C@@H](CC(=O)N[C@@H]1CCCC[C@H]1C(=O)N[C@H](CC(=O)N[C@@H](CCC(=O)O)CC(=O)O)Cc1ccccc1)NC(=O)C[C@H](Cc1c[nH]c2ccccc12)NC(=O)[C@@H]1CNCC[C@H]1N` was tested, and the Potency [1] was over 46 µM, the Potency [3] was “inactive” and the Potency [4] was “inactive”. For the same compound, the Potency [5] was “inactive”.
In the case of `CC(=O)c1ccc(NC(=O)c2noc3c2CCC3)cc1`, the Potency [6] is reported as 50.1 µM (active).
In the case of `NCCC[C@@H](CC(=O)N[C@@H]1CCNC[C@H]1C(=O)N[C@H](CC(=O)N[C@@H](CCC(=O)O)CC(=O)O)Cc1ccccc1)NC(=O)C[C@H](Cc1c[nH]c2ccccc12)NC(=O)[C@@H]1CCCC[C@H]1N`, the Potency [1] is reported as over 46 µM, the Potency [2] is reported as “inactive” and the Potency [4] is reported as “inactive”. The Potency [5] was “inactive”.
For `NCCC[C@@H](CC(=O)N[C@@H]1CCCC[C@H]1C(=O)N[C@H](CC(=O)N[C@@H](CCC(=O)O)CC(=O)O)Cc1ccccc1)NC(=O)C[C@H](CO)NC(=O)[C@@H]1CCCC[C@H]1N`, the Potency [1] was over 46 µM, the Potency [3] was “inactive” and the Potency [4] was “inactive”. The Potency [5] was “inactive”.
With `CC(C)[C@@H](CC(=O)N[C@@H]1CCCC[C@H]1C(=O)N[C@H](CC(=O)N[C@@H](CCC(=O)O)CC(=O)O)Cc1ccccc1)NC(=O)C[C@H](Cc1ccccc1)NC(=O)[C@@H]1CCCC[C@H]1N` the Potency [1] was over 46 µM, the Potency [2] was “inactive” and the Potency [3] was “inactive”. The Potency [4] was “inactive” and the Potency [5] was “inactive”.
With `CN(C)c1nc(-c2ccccc2)c2cnn(Cc3ccccc3)c2n1` the Potency [6] was 63.1 µM (active).
With `CC(=O)NC1=NC(=O)/C(=C/c2cc(C)n(-c3cccc(C(=O)O)c3)c2C)S1` the Potency [6] was 2 µM (active).
For `CC(C)[C@@H](CC(=O)N[C@@H]1CCCC[C@H]1C(=O)N[C@H](CC(=O)N[C@@H](CCC(=O)O)CC(=O)O)Cc1ccccc1)NC(=O)C[C@H](Cc1ccccc1)NC(=O)[C@@H]1CNCC[C@H]1N`, the Potency [1] was over 46 µM, the Potency [2] was “inactive” and the Potency [3] was “inactive”. For the same compound, the Potency [4] was “inactive” and the Potency [5] was “inactive”.
With `CCOC(=O)c1sc(NC(=O)C2CC=CCC2C(=O)O)nc1C` (stereo not drawn) the Potency [6] was 39.8 µM (active).
With `CC(=O)c1ccc(NC(=O)c2ccc3nc(-c4ccco4)c(-c4ccco4)nc3c2)cc1` the Potency [6] was 7.08 µM (active).
With `O=C(CCc1n[nH]c(=O)[nH]c1=O)N/N=C/c1ccco1` the Potency [6] was 31.6 µM (active).
For `NCCC[C@@H](CC(=O)N[C@@H]1CCCC[C@H]1C(=O)N[C@H](CC(=O)N[C@@H](CCC(=O)O)CC(=O)O)Cc1ccccc1)NC(=O)C[C@H](Cc1ccccc1)NC(=O)[C@@H]1CNCC[C@H]1N`, the Potency [1] was over 46 µM, the Potency [3] was “inactive” and the Potency [7] was “inactive”. The Potency [4] was “inactive” and the Potency [5] was “inactive”.
In the case of `COc1ccc(N2Cc3cccc(C(=O)O)c3C2=O)cc1`, the Potency [6] is reported as 2.51 µM (active).
For `NCCC[C@@H](CC(=O)N[C@@H]1CCCC[C@H]1C(=O)N[C@H](CC(=O)N[C@@H](CCC(=O)O)CC(=O)O)Cc1ccccc1)NC(=O)C[C@H](Cc1c[nH]c2ccccc12)NC(=O)[C@@H]1CCCC[C@H]1N`, the Potency [1] was over 46 µM, the Potency [3] was “inactive” and the Potency [4] was “inactive”. The Potency [5] was “inactive”.
`CN(C)/C=C/C=C1C(=O)CCCC1=O` was tested, and the Potency [6] was 89.1 µM (active).
`CCOc1ccc(N=Cc2c(C)[nH]n(-c3nc4ccccc4[nH]3)c2=O)cc1` was tested, and the Potency [6] was 31.6 µM (active).
`Cc1nc2ccc(C(=O)O)cc2c2c1CC(C)S2` (stereo not drawn) was tested, and the Potency [6] was 31.6 µM (active).
`CC(C)C[C@@H](CC(=O)N[C@H](CC(=O)N[C@@H]1CCCC[C@H]1C(=O)N[C@H](CC(=O)N[C@@H](CCC(=O)O)CC(=O)O)Cc1ccccc1)C(C)C)NC(=O)[C@@H]1CNCC[C@H]1N` was tested, and the Potency [1] was over 46 µM, the Potency [3] was “inactive” and the Potency [4] was “inactive”. The Potency [5] was “inactive”.
With `NCCC[C@@H](CC(=O)N[C@@H]1CCNC[C@H]1C(=O)N[C@H](CC(=O)N[C@@H](CCC(=O)O)CC(=O)O)Cc1c[nH]c2ccccc12)NC(=O)C[C@H](Cc1ccccc1)NC(=O)[C@@H]1CCCC[C@H]1N` the Potency [1] was over 46 µM, the Potency [3] was “inactive” and the Potency [7] was “inactive”. For the same compound, the Potency [4] was “inactive” and the Potency [5] was “inactive”.
`CC(C)C[C@@H](CC(=O)N[C@H](CC(=O)N[C@@H]1CCCC[C@H]1C(=O)N[C@H](CC(=O)N[C@@H](CCC(=O)O)CC(=O)O)Cc1ccccc1)C(C)C)NC(=O)[C@@H]1CCCC[C@H]1N` was tested, and the Potency [1] was over 46 µM, the Potency [2] was “inactive” and the Potency [4] was “inactive”. For the same compound, the Potency [5] was “inactive”.
For `CC(C)C[C@@H](CC(=O)N[C@@H](CCCN)CC(=O)N[C@@H]1CCNC[C@H]1C(=O)N[C@H](CC(=O)N[C@@H](CCC(=O)O)CC(=O)O)Cc1ccccc1)NC(=O)[C@@H]1CCCC[C@H]1N`, the Potency [1] was over 46 µM, the Potency [3] was “inactive” and the Potency [5] was “inactive”.
With `O=C(O)C1Cc2ccccc2CN1C(=O)COc1ccc(Br)cc1` (stereo not drawn) the Potency [6] was 15.8 µM (active).
